Measurements taken from PubChem BioAssay AID376 (PDSP, 2006).
About 250 (12%) of roughly 2,000 compounds were called active. Shown is part of a subset that was picked to be rich in actives. Values without a mark were called inactive. No stated cut-off is given here; in the data, active means hERG blockade below about -20% or above about 20%; inactive means in between.

The compounds below were run against Voltage-gated inwardly rectifying potassium channel KCNH2 (Homo sapiens) (UniProt Q12809) (assay: KCNH2 potassium channel function modulators, cell-based (AID 376;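 further: 0% = buffer alone and 100% = reference blocker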)). Conditions: hERG-expressing cells, channel activity single-concentration screen; concentration not given here.
Voltage-gated inwardly rectifying potassium channel KCNH2 (Homo sapiens), sequence (Q12809 whole entry, looked up): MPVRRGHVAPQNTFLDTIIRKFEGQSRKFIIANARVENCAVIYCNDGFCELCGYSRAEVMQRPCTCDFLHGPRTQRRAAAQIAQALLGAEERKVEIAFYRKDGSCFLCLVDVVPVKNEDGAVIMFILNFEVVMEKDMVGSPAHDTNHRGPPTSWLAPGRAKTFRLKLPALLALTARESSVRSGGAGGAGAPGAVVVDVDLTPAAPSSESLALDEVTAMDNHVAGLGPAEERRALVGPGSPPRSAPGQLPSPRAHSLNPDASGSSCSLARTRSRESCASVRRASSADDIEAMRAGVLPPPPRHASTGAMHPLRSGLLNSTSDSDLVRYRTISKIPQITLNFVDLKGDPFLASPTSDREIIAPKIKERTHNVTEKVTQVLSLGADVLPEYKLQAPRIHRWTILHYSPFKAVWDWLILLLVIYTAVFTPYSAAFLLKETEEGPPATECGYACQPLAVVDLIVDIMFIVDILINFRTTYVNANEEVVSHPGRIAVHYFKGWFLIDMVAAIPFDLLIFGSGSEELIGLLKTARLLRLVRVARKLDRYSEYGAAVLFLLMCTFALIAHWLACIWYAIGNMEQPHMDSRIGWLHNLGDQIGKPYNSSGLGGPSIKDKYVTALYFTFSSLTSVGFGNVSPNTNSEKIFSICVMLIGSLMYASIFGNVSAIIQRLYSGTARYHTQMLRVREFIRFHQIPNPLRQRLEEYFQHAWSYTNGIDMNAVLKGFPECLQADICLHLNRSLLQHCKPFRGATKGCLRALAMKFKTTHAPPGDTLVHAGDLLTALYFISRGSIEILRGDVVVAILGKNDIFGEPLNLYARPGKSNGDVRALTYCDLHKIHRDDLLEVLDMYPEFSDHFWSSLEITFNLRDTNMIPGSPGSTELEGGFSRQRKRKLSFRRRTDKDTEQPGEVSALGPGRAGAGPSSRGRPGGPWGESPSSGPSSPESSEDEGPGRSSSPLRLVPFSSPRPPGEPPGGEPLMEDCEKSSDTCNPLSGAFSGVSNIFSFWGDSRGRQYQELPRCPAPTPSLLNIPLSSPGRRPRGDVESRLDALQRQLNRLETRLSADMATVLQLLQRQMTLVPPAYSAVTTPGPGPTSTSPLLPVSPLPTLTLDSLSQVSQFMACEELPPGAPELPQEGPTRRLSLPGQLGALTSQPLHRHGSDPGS

Row | SMILES | hERG blockade
1 | CC12CCC3c4ccc(O)cc4CCC3C1CC(=NO)C2O (stereo not drawn) | -10.7%
2 | O=[N+]([O-])c1ccc2ncccc2c1CCc1c([N+](=O)[O-])ccc2ncccc12 | 2.28%
3 | O=C1c2cc([N+](=O)[O-])ccc2-c2ccc3c4ccc5c6c(ccc(c7ccc1c2c73)c64)C(=O)c1cc([N+](=O)[O-])ccc1-5 | 12.2%
4 | CC(C)(C)c1ccc(NS(=O)(=O)c2ccc(N)cc2)cc1 | -2.98%
5 | CC(CCC(=O)O)(c1cc(Br)c(O)c(Br)c1)c1cc(Br)c(O)c(Br)c1 | 5.39%
6 | FC(F)(F)c1cccc(-c2nc3nc(Cl)c(Cl)nc3[nH]2)c1 | -24% (active)
7 | ON(CCc1ccncc1)Cc1ccccc1 | -10.6%
8 | O=C(O)Cn1ccnc1[N+](=O)[O-] | -10.9%
9 | c1ccc2c[n+](CCCC[n+]3ccc4ccccc4c3)ccc2c1 | 22% (active)
10 | O=C1C(=O)c2ccccc2C(O)=C1C(C1=C(O)c2ccccc2C(=O)C1=O)c1ccc(Cl)cc1 | 17.5%
11 | CC(=O)C(C(c1ccccc1)N1CCOCC1)N1CCOCC1 (stereo not drawn) | -3.85%
12 | O=C(O)c1nn(-c2ccccc2-c2n[nH]c(=O)[nH]c2=O)c(=O)[nH]c1=O | 7.69%
13 | Cc1cc(C)c2nc3c(c(C(O)C4CCCCN4)c2c1)CCC3=Cc1ccc(Cl)cc1 (stereo not drawn) | 8.84%
14 | Cn1c(=O)c2c(nc(NN=Cc3ccccc3C(=O)O)n2C)n(C)c1=O | -7%
15 | CN1CCN(CCCBr)CC1 | 25.3% (active)
16 | Oc1ccc(CNCc2ccccc2)c2cccnc12 | 7.55%
17 | Clc1ccc2c(NCCNc3ccnc4cc(Cl)ccc34)ccnc2c1 | 0.444%
18 | CN(C)CCNS(=O)(=O)N(C)C | 6.32%
19 | CC(C)(SCc1ccccc1)C(N)C(=O)O (stereo not drawn) | 2.47%
20 | O=C(O)CCC(=O)c1ccc2sc3ccccc3c2c1 | -5.18%
21 | CC(C)(CO)N1CCN(C(=S)Nc2ccccc2)CC1 | 0.768%
22 | CC(N)(Cc1c[nH]c2ccccc12)C(=O)O (stereo not drawn) | -24.5% (active)
23 | COc1ccc2cc1Oc1ccc(cc1)CC1c3cc(c(OC)cc3CCN1C)Oc1c(OC)c(OC)cc3c1C(C2)N(C)CC3 (stereo not drawn) | 70.1% (active)
24 | C[N+]1(CCN=C=NC2CCCCC2)CCOCC1 | 4.24%
25 | Cc1ccc(NC(=O)c2ccccc2C(=O)O)cc1C | 0.447%
26 | N#CC(C#N)=NNc1ccc2cn[nH]c2c1 | -4.08%
27 | COC(=O)C1C(OS(=O)(=O)O)CCC2CN3CCc4c([nH]c5ccccc45)C3CC21 (stereo not drawn) | -1.73%
28 | Clc1ccc(CN2CCCN(Cc3ccc(Cl)cc3)C2c2cc3ccccc3c3ccccc23)cc1 | -5.92%
